Positions count from the first letter of the chain named. Over roughly 16,000 sequences, “ka relative to ugcaugu” has its median near 0.0091; the highest 2% begin near 0.032. For the sample, the highest values were picked, then their nearest neighbours and some sequences at random.
T1: RBFOX1 RRM (Homo sapiens, UniProt Q9NWB1 109-208)
T1 sequence: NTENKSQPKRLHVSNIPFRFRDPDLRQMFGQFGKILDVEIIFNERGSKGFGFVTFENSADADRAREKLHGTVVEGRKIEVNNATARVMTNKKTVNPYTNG

B1: UUAGAUC (DNA:RNA)
RNA: GGGAGACCGGAAUUCAGAUUGUCCUUAGAUCUUAAAUCCCGUCGUAGCCACCA
DNA 1: CAATCTGAATTCCGGTCTCCC
DNA 2: TGGTGGCTACGACGGGATT
B2: GGCGUGC (DNA:RNA)
RNA: B1 RNA with U25G, U26G, A27C, A29U, U30G
DNA 1: CAATCTGAATTCCGGTCTCCC
DNA 2: TGGTGGCTACGACGGGATT
B3: CUCGUCC (DNA:RNA)
RNA: B1 RNA with U25C, A27C, A29U, U30C
DNA 1: CAATCTGAATTCCGGTCTCCC
DNA 2: TGGTGGCTACGACGGGATT
B4: CCAUCUC (DNA:RNA)
RNA: B1 RNA with U25C, U26C, G28U, A29C
DNA 1: CAATCTGAATTCCGGTCTCCC
DNA 2: TGGTGGCTACGACGGGATT
B5: GCAUGCA (DNA:RNA)
RNA: B1 RNA with U25G, U26C, G28U, A29G, U30C, C31A
DNA 1: CAATCTGAATTCCGGTCTCCC
DNA 2: TGGTGGCTACGACGGGATT
B6: CGCAUCG (DNA:RNA)
RNA: GGGAGACCGGAAUUCAGAUUGUCCCGCAUCGUUAAAUCCCGUCGUAGCCACCA
DNA 1: CAATCTGAATTCCGGTCTCCC
DNA 2: TGGTGGCTACGACGGGATT
B7: GCAUUAA (DNA:RNA)
RNA: B6 RNA with C25G, G26C, C27A, A28U, C30A, G31A
DNA 1: CAATCTGAATTCCGGTCTCCC
DNA 2: TGGTGGCTACGACGGGATT
B8: GUCCGCA (DNA:RNA)
RNA: B6 RNA with C25G, G26U, A28C, U29G, G31A
DNA 1: CAATCTGAATTCCGGTCTCCC
DNA 2: TGGTGGCTACGACGGGATT
B9: GCAUCAG (DNA:RNA)
RNA: B6 RNA with C25G, G26C, C27A, A28U, U29C, C30A
DNA 1: CAATCTGAATTCCGGTCTCCC
DNA 2: TGGTGGCTACGACGGGATT
B10: GCAUCCG (DNA:RNA)
RNA: B6 RNA with C25G, G26C, C27A, A28U, U29C
DNA 1: CAATCTGAATTCCGGTCTCCC
DNA 2: TGGTGGCTACGACGGGATT

The binders below were run against T1, RBFOX1 RRM (assay: EMSA; HiTS-Eq, 1 nM pool, 10 min; buffer printed only for the single-RNA assays: 10 mM Tris pH 7.5, 150 mM NaCl, 3.4 mM EDTA, 0.001% NP-40, 30 C). Details: tags: His6 N-terminal (pET28a); label: 5' 32P.
Procedure, shortened: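 Purified RbFox RRM (wild type or mutant) was equilibrated for 10 min in 50 µL with 1 nM of a 5′-radiolabelled pool of RNA with 7 randomized nucleotides, its flanks annealed to DNA oligonucleotides, across increasing protein concentrations. Free RNA was separated by 8% native PAGE, excised, reverse-transcribed, PCR-barcoded and sequenced on an Illumina HiSeq 2500. Relative association constants came from read-count changes of each variant against the control reaction, normalised to the cognate motif.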
B1 was tested, and the binding signal was 0.0111 KA relative to UGCAUGU. B2 was tested, and the binding signal was 0.0292 KA relative to UGCAUGU. For B3, the binding signal was 0.00629 KA relative to UGCAUGU. With B4 the binding signal was 0.00486 KA relative to UGCAUGU. B5 was tested, and the binding signal was 0.751 KA relative to UGCAUGU. In the case of B6, the binding signal is reported as 0.017 KA relative to UGCAUGU. For B7, the binding signal was 0.00489 KA relative to UGCAUGU. B8 was tested, and the binding signal was 0.0155 KA relative to UGCAUGU. For B9, the binding signal was 0.0121 KA relative to UGCAUGU. In the case of B10, the binding signal is reported as 0.0325 KA relative to UGCAUGU.
